Holding throughout (details): mRNA level, 48 h; actives raise or lower the signal
Read-out in assay [1]: Paternally Expressed 10 (PEG10), PEG10 (gene 23089)
The assay can be described thus: LTEA_HepaRG_PEG10: Life Technologies and Expression Analysis (LTEA) Assay for Paternally Expressed 10 (PEG10) using HepaRG (AID 2283520).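 As to AC50: differentiated HepaRG human liver cells in serum-free induction medium with 0.5% DMSO; PEG10 transcript by qRT-PCR normalised to ACTB GAPDH and POLR2A.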 The method, boiled down:
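Human HepaRG cultures are dosed for 48 h across an eight-point half-log series starting at 100 uM, with 0.5% DMSO as vehicle and baseline. Gain or loss of PEG10 transcript is measured by qRT-PCR and fitted in both directions.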

Read-out in assay [2]: Nuclear factor NF-kappa-B p105 subunit (Homo sapiens) (UniProt P19838)
The assay is described as follows: LTEA_HepaRG_NFKB1: Life Technologies and Expression Analysis (LTEA) Assay for Nuclear Factor Kappa B Subunit 1 (NFKB1) using HepaRG (AID 2283521).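 Also: differentiated human HepaRG liver cells in serum-free induction medium; TaqMan qRT-PCR transcript normalised to ACTB GAPDH and POLR2A housekeeping genes.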 The method, boiled down: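 HepaRG, 48 h exposure; 8-pt half-log series from 100 uM in 0.5% DMSO; duplicates. Readout: NFKB1 mRNA by qRT-PCR (Fluidigm arrays), housekeeping-normalized. Gain/loss fit vs DMSO baseline.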

Read-out in assay [3]: Protein phosphatase 2A (PPP2R4), PTPA (gene 5524)
The assay is described as follows: LTEA_HepaRG_PPP2R4: Life Technologies and Expression Analysis (LTEA) Assay for Protein phosphatase 2A (PPP2R4) using HepaRG (AID 2283522). The method, boiled down: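 Cells were plated, cultured 48 h, switched to serum-free induction medium, then dosed for 48 h (8 points, max 100 uM, 0.5% DMSO). RNA was isolated and PPP2R4 expression measured by TaqMan qRT-PCR.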

Read-out in assay [4]: Phosphatase and tensin (PTEN), PTEN (gene 5728)
The assay can be described thus: LTEA_HepaRG_PTEN: Life Technologies and Expression Analysis (LTEA) Assay for Phosphatase and tensin (PTEN) using HepaRG (AID 2283523). The method, boiled down:
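HepaRG, 48 h exposure, 8-pt half-log series from 100 uM top, 0.5% DMSO vehicle, duplicates. Readout: Fluidigm qRT-PCR of PTEN transcript; housekeeping normalization (ACTB, GAPDH, POLR2A). Gain or loss fitted relative to DMSO baseline.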

Read-out in assay [5]: solute carrier (SLC22A1), SLC22A1 (gene 6580)
The assay can be described thus: LTEA_HepaRG_SLC22A1: Life Technologies and Expression Analysis (LTEA) Assay for solute carrier (SLC22A1) using HepaRG (AID 2283524). The method, boiled down: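 qRT-PCR readout (TaqMan, Fluidigm arrays) of SLC22A1 transcript, normalized to three housekeeping genes; bidirectional curve fit relative to 0.5% DMSO vehicle. Differentiated human HepaRG cells, 48 h chemical exposure, top concentration 100 uM, half-log steps, eight points.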

Read-out in assay [6]: Pyruvate Dehydrogenase Kinase 4 (PDK4), PDK4 (gene 5166)
The assay is described as follows: LTEA_HepaRG_PDK4: Life Technologies and Expression Analysis (LTEA) Assay for Pyruvate Dehydrogenase Kinase 4 (PDK4) using HepaRG (AID 2283525). The method, boiled down: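 HepaRG (human liver line), 48 h chemical exposure, 8-pt half-log CRC top 100 uM, 0.5% DMSO vehicle, duplicates. Readout: TaqMan qRT-PCR of PDK4 mRNA, housekeeping-normalized; gain/loss fit relative to DMSO baseline.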

Read-out in assay [7]: NAD(P)H dehydrogenase [quinone] 1 (NQO1), NQO1 (gene 1728)
The assay is described as follows: LTEA_HepaRG_NQO1: Life Technologies and Expression Analysis (LTEA) Assay for NAD(P)H dehydrogenase [quinone] 1 (NQO1) using HepaRG (AID 2283526). The method, boiled down: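 Transcript induction or suppression is quantified by qRT-PCR in human HepaRG liver cells dosed for 48 hours. Eight half-log concentrations topping at 100 uM are used, with 0.5% DMSO as vehicle and baseline.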

Read-out in assay [8]: Nuclear factor erythroid 2-related factor 2 (Homo sapiens) (UniProt Q16236)
The assay is described as follows: LTEA_HepaRG_NFE2L2: Life Technologies and Expression Analysis (LTEA) Assay for Nuclear factor erythroid 2-related factor 2 (NFE2L2) Transcription Factor using HepaRG (AID 2283527).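 Also: TaqMan qRT-PCR transcript level normalised to ACTB GAPDH and POLR2A housekeeping genes.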 The method, boiled down:
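HepaRG, 48 h dosing, 8-pt half-log series from 100 uM in 0.5% DMSO, duplicates. Read-out: NFE2L2 mRNA by qRT-PCR (ACTB/GAPDH/POLR2A normalization). Bidirectional curve fit vs DMSO baseline.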

Read-out in assay [9]: succinate dehydrogenase complex iron sulfur subunit B (SDHB), SDHB (gene 6390)
The assay can be described thus: LTEA_HepaRG_SDHB: Life Technologies and Expression Analysis (LTEA) Assay for succinate dehydrogenase complex iron sulfur subunit B (SDHB) using HepaRG (AID 2283528). The method, boiled down: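 Readout is SDHB transcript level by qRT-PCR, normalised to three housekeeping genes and fitted bidirectionally against 0.5% DMSO vehicle. Human HepaRG cells were treated for 48 h at up to 100 uM.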

Read-out in assay [10]: Signal transducer and activator of transcription 3 (Homo sapiens) (UniProt P40763)
The assay can be described thus: LTEA_HepaRG_STAT3: Life Technologies and Expression Analysis (LTEA) Assay for Signal transducer and activator of transcription (STAT3) using HepaRG (AID 2283529). The method, boiled down:
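HepaRG, 48 h exposure, 8-pt half-log series (top 100 uM), 0.5% DMSO vehicle, duplicates. Readout: STAT3 transcript by Fluidigm qRT-PCR, housekeeping-normalized; bidirectional fit vs DMSO baseline.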

Read-out in assay [11]: solute carrier (SLCO1B1), SLCO1B1 (gene 10599)
The assay can be described thus: LTEA_HepaRG_SLCO1B1: Life Technologies and Expression Analysis (LTEA) Assay for solute carrier (SLCO1B1) using HepaRG (AID 2283530). The method, boiled down: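 HepaRG, serum-free induction medium, 48 h dosing, 8-pt half-log from 100 uM, 0.5% DMSO vehicle, duplicates. Readout: SLCO1B1 mRNA, qRT-PCR, ACTB/GAPDH/POLR2A normalization; up or down fit vs DMSO.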

Read-out in assay [12]: sulfotransferase 2A1 (SULT2A1), SULT2A1 (gene 6822)
The assay can be described thus: LTEA_HepaRG_SULT2A1: Life Technologies and Expression Analysis (LTEA) Assay for sulfotransferase 2A1 (SULT2A1) using HepaRG (AID 2283531). The method, boiled down: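 Transcript levels of SULT2A1, quantified by qRT-PCR and normalized to three housekeeping genes, serve as the readout. Human HepaRG cultures receive test chemicals for 48 h at up to 100 uM in half-log steps, with 0.5% DMSO vehicle.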

Read-out in assay [13]: Transforming Growth Factor (TGFA), TGFA (gene 7039)
The assay can be described thus: LTEA_HepaRG_TGFA: Life Technologies and Expression Analysis (LTEA) Assay for Transforming Growth Factor (TGFA) using HepaRG (AID 2283532). Put shortly:
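qRT-PCR read-out of TGFA transcript, normalized to three housekeeping genes, fitted bidirectionally against 0.5% DMSO baseline. Human HepaRG cultures received chemicals for 48 h at eight half-log concentrations, top 100 uM.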

Read-out in assay [14]: Transforming Growth Factor (TGFB1), TGFB1 (gene 7040)
The assay can be described thus: LTEA_HepaRG_TGFB1: Life Technologies and Expression Analysis (LTEA) Assay for Transforming Growth Factor (TGFB1) Transporter using HepaRG (AID 2283533). The method, boiled down: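 HepaRG, 48 h post-plating, switched to serum-free induction medium; chemicals 100 uM top, half-log, 8 pts, 0.5% DMSO, dup; 48 h exposure; RNA → Fluidigm TaqMan qRT-PCR; norm ACTB/GAPDH/POLR2A; bidirectional fit vs DMSO.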

Read-out in assay [15]: TIMP1, TIMP1 (gene 7076)
The assay can be described thus: LTEA_HepaRG_TIMP1: Life Technologies and Expression Analysis (LTEA) Assay for TIMP1 using HepaRG (AID 2283534). Put shortly:
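Readout is TIMP1 mRNA level measured by qRT-PCR and normalized to three housekeeping genes. Human HepaRG cells were treated for 48 h in duplicate at eight concentrations up to 100 uM (0.5% DMSO); gain or loss fitted against DMSO.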

Read-out in assay [16]: Tumor necrosis factor receptor 1 (TNFRSF1A), TNFRSF1A (gene 7132)
The assay is described as follows: LTEA_HepaRG_TNFRSF1A: Life Technologies and Expression Analysis (LTEA) Assay for Tumor necrosis factor receptor 1 (TNFRSF1A) using HepaRG (AID 2283535). Put shortly: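 Read-out is TNFRSF1A transcript level by TaqMan qRT-PCR, normalized to three housekeeping genes, scored as gain or loss of signal versus 0.5% DMSO. Human HepaRG cells received test chemicals for 48 h at up to 100 uM (half-log series).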

Read-out in assay [17]: Thyroid Hormone Responsive (THRSP), THRSP (gene 7069)
The assay is described as follows: LTEA_HepaRG_THRSP: Life Technologies and Expression Analysis (LTEA) Assay for Thyroid Hormone Responsive (THRSP) using HepaRG (AID 2283536). The method, boiled down: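 qRT-PCR read-out (Fluidigm TaqMan), housekeeping-normalized (ACTB/GAPDH/POLR2A). HepaRG, 48 h chemical exposure, 8-pt half-log series from 100 uM in 0.5% DMSO, duplicates. Bidirectional curve fit vs 0.5% DMSO baseline.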

Read-out in assay [18]: Cellular tumor antigen p53 (Homo sapiens) (UniProt P04637)
The assay can be described thus: LTEA_HepaRG_TP53: Life Technologies and Expression Analysis (LTEA) Assay for Tumor Protein P53 (TP53) using HepaRG (AID 2283537). Put shortly: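 Read-out is TP53 transcript level by microfluidic qRT-PCR, normalised to three housekeeping genes and fitted bidirectionally against DMSO. Human HepaRG cells received compounds for 48 h, highest concentration 100 uM.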

Read-out in assay [19]: UDP glucuronosyltransferase (UGT1A1), UGT1A1 (gene 54658)
The assay is described as follows: LTEA_HepaRG_UGT1A1: Life Technologies and Expression Analysis (LTEA) Assay for UDP glucuronosyltransferase (UGT1A1) using HepaRG (AID 2283538). Put shortly: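 Cells are plated, cultured 48 h, switched to serum-free induction medium, then dosed 48 h at eight concentrations (max 100 uM, 0.5% DMSO). RNA is isolated and UGT1A1 expression measured by qRT-PCR; changes versus DMSO are fitted in both directions.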

Read-out in assay [20]: UDP glucuronosyltransferase (UGT1A6), UGT1A6 (gene 54578)
The assay can be described thus: LTEA_HepaRG_UGT1A6: Life Technologies and Expression Analysis (LTEA) Assay for UDP glucuronosyltransferase (UGT1A6) using HepaRG (AID 2283539). The method, boiled down:
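HepaRG, 48 h post-plating switch to serum-free induction medium; chemical 48 h, 100 uM top, half-log x8, duplicate, 0.5% DMSO. Phenobarbital 1mM induction control. UGT1A6 mRNA by TaqMan qRT-PCR; gain/loss fit vs DMSO.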

For six compounds, outcome and AC50 results are on record in PubChem BioAssay (EPA / NIEHS).

Each structure is given as a SMILES string. The source made the active and inactive calls. The calls were made as follows: active = hit-call score of the fitted dose curve at least 0.9, where 1 is the maximum; inactive = score below 0.9.

The term AC50 denotes the midpoint of the concentration-response curve, whichever way the signal moves.

Chain of Nuclear factor NF-kappa-B p105 subunit (Homo sapiens) (P19838 whole entry, looked up): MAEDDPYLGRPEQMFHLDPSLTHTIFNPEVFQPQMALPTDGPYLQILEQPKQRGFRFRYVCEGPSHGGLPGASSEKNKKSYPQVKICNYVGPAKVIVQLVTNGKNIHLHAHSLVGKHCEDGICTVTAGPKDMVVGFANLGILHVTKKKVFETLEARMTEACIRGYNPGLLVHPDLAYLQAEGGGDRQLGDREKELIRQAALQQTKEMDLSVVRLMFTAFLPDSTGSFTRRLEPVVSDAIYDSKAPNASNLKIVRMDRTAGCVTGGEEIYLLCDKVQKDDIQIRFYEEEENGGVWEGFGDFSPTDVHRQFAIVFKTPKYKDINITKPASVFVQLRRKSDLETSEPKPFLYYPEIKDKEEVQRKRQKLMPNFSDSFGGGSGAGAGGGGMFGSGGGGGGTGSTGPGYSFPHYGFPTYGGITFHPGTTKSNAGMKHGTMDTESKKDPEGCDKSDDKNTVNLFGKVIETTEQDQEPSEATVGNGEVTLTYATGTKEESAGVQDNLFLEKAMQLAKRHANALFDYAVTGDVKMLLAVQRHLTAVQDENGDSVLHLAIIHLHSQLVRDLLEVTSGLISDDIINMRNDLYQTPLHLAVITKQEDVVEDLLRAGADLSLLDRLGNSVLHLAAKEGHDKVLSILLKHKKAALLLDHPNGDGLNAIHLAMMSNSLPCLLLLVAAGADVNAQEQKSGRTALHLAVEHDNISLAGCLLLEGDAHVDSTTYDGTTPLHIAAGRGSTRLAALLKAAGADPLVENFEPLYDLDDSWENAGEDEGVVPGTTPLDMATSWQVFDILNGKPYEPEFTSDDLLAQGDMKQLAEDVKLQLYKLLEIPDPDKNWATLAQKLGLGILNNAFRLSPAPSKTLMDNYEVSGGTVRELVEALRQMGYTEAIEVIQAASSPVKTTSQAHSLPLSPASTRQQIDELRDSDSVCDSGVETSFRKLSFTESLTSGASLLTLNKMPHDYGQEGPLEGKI
Chain of Signal transducer and activator of transcription 3 (Homo sapiens) (P40763 whole entry, looked up): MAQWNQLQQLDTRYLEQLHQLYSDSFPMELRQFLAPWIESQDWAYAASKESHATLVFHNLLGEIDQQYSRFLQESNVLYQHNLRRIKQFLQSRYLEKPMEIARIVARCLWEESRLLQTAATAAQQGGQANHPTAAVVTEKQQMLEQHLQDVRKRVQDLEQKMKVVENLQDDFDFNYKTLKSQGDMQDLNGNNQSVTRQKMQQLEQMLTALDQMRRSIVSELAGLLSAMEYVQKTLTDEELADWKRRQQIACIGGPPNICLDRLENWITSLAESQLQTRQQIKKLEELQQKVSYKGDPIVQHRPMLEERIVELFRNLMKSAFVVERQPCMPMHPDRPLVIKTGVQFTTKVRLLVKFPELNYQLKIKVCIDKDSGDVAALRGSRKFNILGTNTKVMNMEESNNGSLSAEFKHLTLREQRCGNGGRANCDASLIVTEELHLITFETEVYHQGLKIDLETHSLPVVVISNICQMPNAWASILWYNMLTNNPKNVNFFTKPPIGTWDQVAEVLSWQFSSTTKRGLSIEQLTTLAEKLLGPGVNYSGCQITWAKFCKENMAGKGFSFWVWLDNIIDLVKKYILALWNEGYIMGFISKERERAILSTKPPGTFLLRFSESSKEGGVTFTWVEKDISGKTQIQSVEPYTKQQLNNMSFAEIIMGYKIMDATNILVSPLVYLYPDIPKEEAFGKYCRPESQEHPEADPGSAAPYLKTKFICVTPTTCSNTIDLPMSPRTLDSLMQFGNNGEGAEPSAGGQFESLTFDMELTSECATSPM
Chain of Cellular tumor antigen p53 (Homo sapiens) (P04637 whole entry, looked up): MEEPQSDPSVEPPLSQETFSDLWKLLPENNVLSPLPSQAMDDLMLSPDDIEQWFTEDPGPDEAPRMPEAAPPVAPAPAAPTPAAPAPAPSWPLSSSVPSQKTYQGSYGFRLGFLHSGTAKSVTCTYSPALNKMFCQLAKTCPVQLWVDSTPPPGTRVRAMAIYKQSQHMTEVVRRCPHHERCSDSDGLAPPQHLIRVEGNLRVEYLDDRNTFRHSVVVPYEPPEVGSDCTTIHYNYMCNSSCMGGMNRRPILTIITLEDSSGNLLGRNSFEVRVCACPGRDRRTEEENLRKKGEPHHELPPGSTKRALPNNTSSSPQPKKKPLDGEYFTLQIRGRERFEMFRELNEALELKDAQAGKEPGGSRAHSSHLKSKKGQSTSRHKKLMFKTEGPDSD
Chain of Nuclear factor erythroid 2-related factor 2 (Homo sapiens) (Q16236 whole entry, looked up): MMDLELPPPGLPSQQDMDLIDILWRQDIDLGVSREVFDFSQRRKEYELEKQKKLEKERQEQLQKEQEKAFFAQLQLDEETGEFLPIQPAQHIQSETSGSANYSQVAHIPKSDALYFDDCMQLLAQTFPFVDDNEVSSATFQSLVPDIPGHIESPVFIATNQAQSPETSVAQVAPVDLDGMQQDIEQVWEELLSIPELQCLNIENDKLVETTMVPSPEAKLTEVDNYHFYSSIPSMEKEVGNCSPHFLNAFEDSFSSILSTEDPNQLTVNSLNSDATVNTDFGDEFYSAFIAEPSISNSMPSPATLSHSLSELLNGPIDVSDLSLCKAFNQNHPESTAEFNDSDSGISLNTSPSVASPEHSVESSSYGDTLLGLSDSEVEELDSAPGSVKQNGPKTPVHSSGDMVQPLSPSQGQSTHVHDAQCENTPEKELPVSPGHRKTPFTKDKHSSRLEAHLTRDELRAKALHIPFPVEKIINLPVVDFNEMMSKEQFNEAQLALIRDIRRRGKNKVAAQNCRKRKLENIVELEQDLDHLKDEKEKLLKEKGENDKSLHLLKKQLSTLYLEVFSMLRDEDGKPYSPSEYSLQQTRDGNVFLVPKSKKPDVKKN

For the compound `CCOC(=O)O[C@H](C)OC(=O)c1ccc2c(c1)cc(C(=O)NC1CCN(C(C)C)CC1)n2Cc1cc(-c2ccc(Cl)s2)on1`, the result in assay [1], in assay [2], in [3], in assay [4], in assay [5] and in assay [6] was inactive. Further, the compound was classed as inactive in [7], in [8], in assay [9], in assay [10], in assay [11] and in assay [12]. Besides, the compound was called inactive in assay [13], in assay [14], in [15], in assay [16], in assay [18] and in assay [19]. In addition, in assay [20], the compound was called inactive. Moreover, the AC50 in assay [17] is 16 µM (active).
Turning to `O=C1c2ccccc2C(=O)N1CCc1noc(-c2ccc(CN3CCCCCC3)s2)n1`, the AC50 in [1] is 42.2 µM (active); in assay [19] it was 17.8 µM (active). Besides, the compound was classed as inactive in assay [2], in assay [3], in assay [4], in [5], in [7] and in assay [8]. Further, the result in [9], in assay [11], in [12], in [13], in assay [14] and in assay [15] was inactive. For the same compound, the call in assay [16], in assay [17], in assay [18] and in [20] was inactive.
Turning to `c1ccc2n[nH]nc2c1`, the call in [1], in assay [2], in [3], in assay [4], in assay [5] and in assay [7] was inactive. Also, the outcome in assay [8], in assay [9], in [10], in assay [11], in [12] and in assay [13] was inactive. Besides, the compound was classed as inactive in assay [14], in [15], in assay [16], in assay [17], in [18] and in assay [19]. Moreover, the compound was called inactive in assay [20].
In the case of `O=C=NCCCCCCN=C=O`, the call in assay [1], in assay [2], in assay [3], in [4], in assay [5] and in assay [7] was inactive. The outcome in [8], in assay [9], in [11], in assay [12], in [13] and in assay [14] was inactive. Further, the result in assay [15], in assay [16], in [17], in assay [18], in assay [19] and in assay [20] was inactive.
`O=C1CCC(C2CCCCC2)CC1`: the compound was called inactive in assay [1], in assay [2], in [3], in [4], in assay [5] and in assay [6]. The call in [8], in assay [10], in assay [11], in [13], in assay [14] and in [15] was inactive. Also, the compound was called inactive in [16], in assay [17], in [18], in assay [19] and in assay [20].
In the case of `Oc1ccc2ccccc2c1`, the compound was classed as inactive in assay [1], in assay [2], in assay [3], in assay [4], in assay [5] and in [6]. The result in assay [8], in assay [9], in [10], in assay [11], in [12] and in [13] was inactive. Further, the call in assay [14], in assay [15], in assay [16], in assay [17], in assay [18] and in assay [19] was inactive. The call in assay [20] was inactive.
